Bioassay records from PubChem.
CYP2C9 activ – increases human cytochrome P450 2C9 activity; P11712; recombinant CYP2C9, luciferin-H conversion, luminescence; hits give high values; factor 1 = untreated enzyme, 0 = blocked; activation factor at 5 µM; actives 1.4% (n = 96,000);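 active = activation factor of 2 or more for CYP2C9 at a 5 µM dose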
Target sequence (P11712 whole entry, looked up): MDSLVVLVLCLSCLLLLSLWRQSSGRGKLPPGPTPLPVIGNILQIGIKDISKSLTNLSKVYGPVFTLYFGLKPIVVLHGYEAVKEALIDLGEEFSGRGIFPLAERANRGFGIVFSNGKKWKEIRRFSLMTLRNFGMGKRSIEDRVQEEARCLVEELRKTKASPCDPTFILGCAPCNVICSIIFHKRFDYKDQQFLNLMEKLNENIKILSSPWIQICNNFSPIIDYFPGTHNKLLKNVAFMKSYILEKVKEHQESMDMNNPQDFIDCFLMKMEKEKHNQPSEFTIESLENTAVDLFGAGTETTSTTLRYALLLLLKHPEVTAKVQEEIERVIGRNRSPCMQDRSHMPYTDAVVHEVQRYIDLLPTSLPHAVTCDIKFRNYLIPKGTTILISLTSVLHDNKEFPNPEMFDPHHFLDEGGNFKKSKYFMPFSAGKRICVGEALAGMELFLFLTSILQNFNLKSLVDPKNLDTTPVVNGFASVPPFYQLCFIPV
CYP2C19 act – activators of human cytochrome P450 2C19. P33261. recombinant CYP2C19, luciferin-H EGE luminescence; hits give high values; 0 = fully inhibited enzyme, 1 = untreated enzyme. activation factor at 5 µM. 96,000 tested, under 10 active;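 active = activation factor of at least 2 at 5 µM in the primary screen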
CYP2C9 inh – blocks human cytochrome P450 2C9 | AID 777 | P11712 | actives 20% (n = 96,000) | CYP2C9 Supersomes, luciferin-H conversion, luminescence | inhibition, % at 5 µM;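 active = blocking of liver enzyme CYP2C9 beyond about 50% at 5 µM, limit read from the data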
PTK2B oligo ant – antagonists of human Pyk2 oligomerization | Q293 cells, Pyk2 FERM NanoBiT luminescence; hits give low values | z-score (the deposit names both 25 µM and 10 µM) | actives 0.83% (n = 99,000) | AID 1347419;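 active = Z-score of -3 or lower, scaled per plate to the spread of control and sample wells; inactive = z-score above -3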;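 also: negative z-score means lost luminescence so less FERM oligomerization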
CYP2C19 inh – blocks human cytochrome P450 2C19. P33261. actives 21% (n = 96,000). CYP2C19 Supersomes, luciferin-H EGE luminescence, 30 min. inhibition, % at 5 µM;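 active = CYP2C19 inhibition above a set limit at 5 µM in the primary screen, cut at about 50% in these data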
Each line names hits and unclear results; the compound was inactive in the other large screens. Rows were chosen to be rich in hits. Some 28% of all compounds tested hit in one or more screens of this group.

CCC1CCC(C(=O)NC(C(=O)Nc2ccc3c(c2)OCCO3)C(C)C)CC1 (stereo not drawn)	none
O=C(c1cc(S(=O)(=O)N2CCOCC2)ccc1F)N1CCN(Cc2ccccc2)CC1	CYP2C19 inh 75
CC1CCc2c(nc3ncnn3c2N2CCN(c3ccccc3F)CC2)C1 (stereo not drawn)	CYP2C9 inh 65.5
COc1ccc(NS(=O)(=O)c2cccc3nsnc23)cc1OC	CYP2C19 inh 82.2
COc1ccc(CCNc2oc(Cc3cccc4ccccc34)nc2C#N)cc1OC	CYP2C9 inh 57
COc1ccc(N(C(=O)c2ccco2)S(=O)(=O)c2ccc(F)cc2)cc1	none (no result: CYP2C9 activ, CYP2C19 act, CYP2C9 inh, CYP2C19 inh)
O=C1Nc2ccccc2/C1=C/C(=O)c1cccs1	CYP2C9 activ 2.5
Cc1cccc(-c2noc(Cc3ccc(Cl)cc3)n2)c1	CYP2C9 inh 56.0, CYP2C19 inh 79.9
Cc1ccc(CN2CCSc3ccc(C(=O)N4CCN(c5ncccn5)CC4)cc32)cc1	CYP2C9 inh 93, CYP2C19 inh 97
COC(=O)CCN(C(=O)c1cccc(OC(C)=O)c1)c1ccccn1	none
Cc1cccc(Oc2nc(-c3cccc([N+](=O)[O-])c3)nc3ccccc23)c1C	none
COc1ccc(OC)c(N2C(=O)C(Cl)=C(N3CCCCC3)C2=O)c1	CYP2C9 inh 78.1, CYP2C19 inh 66.5
COc1ccc(-c2nnn(CC#N)n2)cc1OC	CYP2C9 inh 62, CYP2C19 inh 84
Nc1ccc(C#Cc2ccccc2)cc1	none
O=S(=O)(NCc1ccncc1)c1ccccc1	CYP2C19 inh 91
Cc1cc(C)n2cc(CSc3nnnn3-c3ccccc3)nc2n1	none
C=CCc1cccc(CNc2c(C)n(C)n(-c3ccccc3)c2=O)c1O	CYP2C19 inh 56.1
COc1ccc(N(CC(=O)Nc2cc(C(=O)O)ccc2C)S(=O)(=O)c2c(C)noc2C)cc1	none
Cc1ccnc(NS(=O)(=O)c2cccc3nsnc23)c1	none
CNC(=S)N1C2CCC1CC(NC(=O)NC13CC4CC(CC(C4)C1)C3)C2 (stereo not drawn)	none
COCCN(CC(=O)NCc1ccc(OC)cc1)C(=O)CCC(=O)Nc1nccs1	none
COc1ccc(NC(=O)CSc2nnc(Cc3ccccc3)o2)c(OC)c1	CYP2C19 inh 70.8
COC(=O)CSc1nnc(CNc2ccc(Cl)cc2)n1-c1ccccc1	CYP2C19 inh 54
COC(=O)CN(c1ccc(F)cc1)S(=O)(=O)c1ccc2c(c1)OCCO2	CYP2C9 inh 54.5
BrC(=C\c1ccccc1)/C=N/N1CCN(c2ccccn2)CC1	none
COc1nonc1NC(=O)CSc1nc2ccccc2[nH]1	none
CCCCN(CCCC)CCNC(=O)CNC(=O)c1cccs1	none
O=S(=O)(Nc1nc2ccccc2nc1Nc1ccc2c(c1)OCCO2)c1cccs1	CYP2C9 inh 93.1
Cc1cc(C)nc(SCC(=O)Nc2cc(C)on2)n1	none
CC(=O)NCCC(=O)Nc1cc(F)ccc1C	none
CCOc1ccc2cc(S(=O)(=O)N3CCOCC3)ccc2c1	none
Cn1c(=O)c2c(-c3cccc(F)c3)c3c(nc2n(C)c1=O)-c1ccccc1C3O (stereo not drawn)	none (no result: PTK2B oligo ant)
Cn1nnnc1SCc1nnc(-c2ccccc2Br)o1	CYP2C19 inh 65
CC1CCN(S(=O)(=O)c2ccc(NC(=O)CSc3nnnn3C)cc2)CC1	none
COc1ccc(S(=O)(=O)N(C)CC(=O)Nc2ccccc2C(F)(F)F)cc1Cl	CYP2C19 inh 53.1
Fc1cccc(F)c1CSc1nc2ccccc2[nH]1	CYP2C19 inh 54
C(=N\Nc1nc(-c2ccccc2)cs1)/c1cccnc1	CYP2C9 inh 89, CYP2C19 inh 93
CCCCOC(=O)Nc1ccc(C(=O)OCCC)cc1	none
CCn1c(SCC(=O)Nc2ccc3c(c2)OCCO3)nnc1-c1ccco1	none
CC(=O)Nc1ccc(S(=O)(=O)NNC(=O)COc2cc(C)ccc2C(C)C)cc1	none
COc1ccc(C(=O)NCc2ccccc2OC)cc1	none (no result: CYP2C9 activ, CYP2C19 act, CYP2C9 inh, CYP2C19 inh)
Cc1noc(C)c1COC(=O)CCN1c2ccccc2Sc2ccccc21	CYP2C9 inh 97.9, CYP2C19 inh 88.2
Cc1nc2ncnn2c(C)c1Cc1c(Cl)cccc1Cl	CYP2C19 inh 62
COc1ccc(Nc2nnc(SCC(=O)c3cc(C)n(CC4CCCO4)c3C)s2)cc1 (stereo not drawn)	CYP2C9 inh 59, CYP2C19 inh 72
O=S(=O)(c1cccc2nsnc12)N1CCOCC1	none
CCn1c(SCc2nc3ccccc3[nH]2)nnc1-c1ccc(OC)cc1	CYP2C19 inh 82
CCOC(=O)N1CCN(C(=S)Nc2cc(OC)c(OC)cc2C(=O)OC)CC1	CYP2C19 inh 98
NNC(=O)c1cccc(COc2cccc(Br)c2)c1	CYP2C9 inh 68, CYP2C19 inh 98
